Compound activity deposited in PubChem BioAssay by National Center for Advancing Translational Sciences (NCATS).
This is a sample that favours compounds with a hit; in the whole collection about 5.9% have one here.
VP16 counter: VP16 counterscreen qHTS for inhibitors of ROR gamma transcriptional activity. Drosophila S2 Gal4-VP16 UAS-luciferase, luminescence, 20 h. 310,000 tested, 3.5% active. AID 2546, 2010. Potency, µM (top dose mostly 53.6 µM), most hits filed as inhibitors;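 note: Gal4-VP16 expression switched on by copper sulfate through the metallothionein promoter; nearly all actives have a fitted effect of over 50% in size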
GLP-1R inv ag: qHTS of GLP-1 Receptor Inverse Agonists (Inhibition Mode). Potency, µM (series often up to 38.3 µM), hits mostly inhibitors. AID 624417, 2012. HEK293 GLP-1R CRE-luciferase, luminescence, 24 h; GLP-1R form is constitutively active. 410,000 tested, 1.6% active; note: nearly all actives have a fitted effect of over 55% in size
Target sequence (P43220 whole entry, looked up): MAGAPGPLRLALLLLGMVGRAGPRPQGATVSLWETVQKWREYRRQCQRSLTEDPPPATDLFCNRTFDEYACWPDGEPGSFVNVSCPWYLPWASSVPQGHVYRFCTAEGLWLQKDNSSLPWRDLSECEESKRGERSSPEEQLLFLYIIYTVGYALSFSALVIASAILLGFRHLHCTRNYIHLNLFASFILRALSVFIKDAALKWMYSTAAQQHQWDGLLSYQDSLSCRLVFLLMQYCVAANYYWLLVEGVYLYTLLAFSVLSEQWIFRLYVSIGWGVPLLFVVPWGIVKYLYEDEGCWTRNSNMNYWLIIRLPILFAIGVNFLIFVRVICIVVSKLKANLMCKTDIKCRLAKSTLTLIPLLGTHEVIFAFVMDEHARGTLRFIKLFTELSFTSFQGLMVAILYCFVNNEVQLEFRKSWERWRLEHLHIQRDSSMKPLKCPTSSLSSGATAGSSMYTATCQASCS
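qHTS in 1536-well format: reporter HEK293 cells expressing constitutive GLP-1R activity in DMEM + 10% Nu serum, 24 hr with compounds at 37 deg C, luminescence read after 12 min with detection reagent.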
HEK293 tox: qHTS of GLP-1 Receptor Inverse Agonists: Cytotox Screen; AID 624418, 2012; 410,000 tested, 0.13% active; HEK293 cAMP-luciferase reporter cells, luminescence, 24 h; Potency, µM (series often up to 38.3 µM), most hits filed as inhibitors;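 note: loss of luciferase light is scored as toxicity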
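To flag toxic compounds, the library was rerun on cells for 24 hr at 37 deg C and 5% CO2. Viability-linked luminescence was captured 12 min after adding luciferase detection reagent.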
GLP-1R agonist: qHTS of GLP-1 Receptor Agonists | 380,000 tested, 0.007% active | HEK293 GLP-1R CRE-luciferase, luminescence, 4-6 h; cells express a hypersensitive GLP-1R form | Glucagon-like peptide 1 receptor (Homo sapiens), P43220 | Potency, µM (highest dose often 45.6 µM), usual class: activators
RORgamma inh: qHTS for inhibitors of ROR gamma transcriptional activity. Potency, µM (doses to about 53.6 µM), usual class: inhibitors. Nuclear receptor ROR-gamma (Mus musculus), P51450. Drosophila S2 Gal4-RORgamma UAS-luciferase reporter, 20 h. 310,000 tested, 5.4% active; note: nearly all actives have a fitted effect of over 60% in size
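A Gal4/UAS one-hybrid system in insect cells: metallothionein-promoter Gal4–ROR gamma fusion plus Photinus luciferase reporter. Copper sulfate 700 uM final, 20 hr ambient incubation, luminescent detection after 10 min with reagent.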
Numbers stand for hits; [ ] = dose if it differs, or a comment. Calls come from the whole dose curve; as a rule, active = well fitted curve in the direction sought with a large enough effect; inconclusive = small, poorly fitted or top-dose-only effect, or another doubt; inactive = no such curve, though single readings can be large; an effect the other way counts as inactive or inconclusive.

For Cn1c(=O)c(-c2cc(F)cc(F)c2)nc2cnc(N3CCNCC3)nc21 the results were VP16 counter inactive and RORgamma inh inactive.
O=C(Cn1nc(Cc2cccnc2)c2ccccc2c1=O)Nc1cccc(C(F)(F)F)c1 was read as GLP-1R inv ag inactive and HEK293 tox inactive.
`COc1ccccc1OCC(=O)N/N=C/c1cccc2cccnc12` gave VP16 counter inconclusive, GLP-1R inv ag inconclusive, HEK293 tox inactive, GLP-1R agonist inactive and RORgamma inh 18µM.
Cc1ccc(C)c(Cn2c(=O)n(Cc3ccccc3)c(=O)c3sc4ccccc4c32)c1 was read as GLP-1R inv ag inactive, HEK293 tox inactive and GLP-1R agonist inactive.
COc1ccccc1CNC(=O)CCc1c(C)c2cc3c(C)c(C)oc3cc2oc1=O was read as GLP-1R inv ag inactive and HEK293 tox inactive.
Screening O=C(NNc1cc(C(F)(F)F)ccc1Cl)c1ccc(=O)[nH]c1 returned VP16 counter inactive, GLP-1R inv ag 3.55µM, HEK293 tox inactive, GLP-1R agonist inactive and RORgamma inh inactive.
For O=S(=O)(Nc1cc(O)cc2cccnc12)c1ccc(Cl)s1 the results were VP16 counter inconclusive and RORgamma inh 4µM.
`S=c1[nH]nc(-c2cccs2)n1C1CCCCC1` gave VP16 counter inactive, GLP-1R inv ag inactive, HEK293 tox inconclusive, GLP-1R agonist inactive and RORgamma inh inactive.
Screening O=C(COc1cccc(NC(=O)c2cccc([N+](=O)[O-])c2)c1)c1ccc(Br)cc1 returned VP16 counter inactive, GLP-1R inv ag 3.2µM, HEK293 tox inactive, GLP-1R agonist inactive and RORgamma inh inactive.
CNC(=S)Nc1sc2c(c1C(=O)OC)CCC2 was read as VP16 counter inconclusive, GLP-1R inv ag inactive, HEK293 tox inactive, GLP-1R agonist inactive and RORgamma inh 1.26µM.
Screening CCCC/C=C/C(NC(=O)C(C)(C)C)c1ccccc1 (stereo not drawn) returned VP16 counter inactive and RORgamma inh inactive.
`COC(=O)C(C)Sc1nnc(-c2ccncc2)o1` (stereo not drawn) gave VP16 counter inactive, GLP-1R inv ag inactive, HEK293 tox inactive, GLP-1R agonist inactive and RORgamma inh inactive.
`CCc1cc(C(=O)NNC(=O)CCl)sc1C` gave VP16 counter inactive, GLP-1R inv ag inactive, HEK293 tox inconclusive, GLP-1R agonist inactive and RORgamma inh 10µM.
`Cc1ccccc1-n1c(-c2cccnc2)n[nH]c1=S` gave VP16 counter inactive, GLP-1R inv ag inactive, HEK293 tox inactive, GLP-1R agonist inactive and RORgamma inh inconclusive.
For COC(=O)c1ccc(C(NC(=O)OCc2ccccc2)/C(=C/[C@@H](C)C(=O)NCc2nc3ccccc3s2)c2cccnc2)cc1 (stereo partly drawn) the results were VP16 counter inactive and RORgamma inh inactive.
`CCC(C)(C)NC(=O)c1ccccc1Oc1ccccc1` gave VP16 counter inactive, GLP-1R inv ag 14µM, HEK293 tox inactive, GLP-1R agonist inactive and RORgamma inh inactive.
`COc1ccc(-n2c(SCC(=O)Nc3ccccc3)nc(O)cc2=O)cc1` gave VP16 counter inactive, GLP-1R inv ag inactive, HEK293 tox inactive, GLP-1R agonist inactive and RORgamma inh inactive.
`COc1ccc(-c2csc(NC(C)=O)n2)cc1OC` gave VP16 counter inactive, GLP-1R inv ag inactive, HEK293 tox inactive, GLP-1R agonist inactive and RORgamma inh inactive.
C=CCNC(=S)NNC(=O)c1ccncc1 was read as VP16 counter inactive, GLP-1R inv ag inactive, HEK293 tox inactive, GLP-1R agonist inactive and RORgamma inh 10µM.
CC1CCN(C(=S)NC(=O)c2ccccc2)CC1 was read as VP16 counter 4.47µM, GLP-1R inv ag inconclusive, HEK293 tox inconclusive, GLP-1R agonist inactive and RORgamma inh 2.82µM.
Screening COC(=O)Cc1c(C)c2cc3c(c(C)c2oc1=O)OCN(CCc1ccc(F)cc1)C3 returned GLP-1R inv ag inactive and HEK293 tox inactive.
Cc1noc(C)c1COC(=O)CCN1c2ccccc2Sc2ccccc21 was read as VP16 counter inactive, GLP-1R inv ag 4.47µM, HEK293 tox inactive, GLP-1R agonist inactive and RORgamma inh inactive.
For Fc1cccc(/C=C2\CCCC3=C2NC(=S)NC3c2cccc(F)c2)c1 (stereo not drawn) the results were VP16 counter 3.5µM, GLP-1R inv ag 10µM, HEK293 tox inactive, GLP-1R agonist inactive and RORgamma inh 2.8µM.
For c1csc(CNc2nc(-c3ccc4c(c3)OCO4)nc3ccccc23)c1 the results were VP16 counter inconclusive and RORgamma inh inactive.
`COc1ccc(OC)c(NS(=O)(=O)c2ccc(Br)s2)c1` gave VP16 counter inactive, GLP-1R inv ag inconclusive, HEK293 tox inactive, GLP-1R agonist inactive and RORgamma inh inactive.
Screening Cc1ccc(COc2ccccc2C(=S)N2CCCC2)cc1 returned VP16 counter inconclusive, GLP-1R inv ag inconclusive, HEK293 tox inactive, GLP-1R agonist inactive and RORgamma inh 15.8µM.
`Cc1onc(-c2ccc(Cl)cc2)c1-c1ccnc(SCC(=O)Nc2cc(Cl)cc(Cl)c2)n1` gave VP16 counter inactive, GLP-1R inv ag 3.5µM, HEK293 tox inactive, GLP-1R agonist inactive and RORgamma inh inconclusive.
N#C/C(=C/c1ccc(N2CCCCC2)cc1)c1cccc(F)c1 was read as VP16 counter inactive, GLP-1R inv ag inconclusive, HEK293 tox inactive[1.53 µM], GLP-1R agonist inactive and RORgamma inh inactive.
For CCOc1cc(NC(=S)NC)c(OCC)cc1NC(=O)c1cccs1 the results were VP16 counter inconclusive, GLP-1R inv ag inactive, HEK293 tox inactive, GLP-1R agonist inactive and RORgamma inh 8.91µM.
`COc1ccc2c(c1[N+](=O)[O-])CCC/C2=N/OC(=O)c1cccc2ccccc12` gave VP16 counter 14µM, GLP-1R inv ag inactive, HEK293 tox inactive, GLP-1R agonist inactive and RORgamma inh inactive.
CCOC(=O)c1ccc(NC(=O)c2nc[nH]c2C(=O)N(C)Cc2ccccc2)cc1 was read as VP16 counter inconclusive, GLP-1R inv ag inactive, HEK293 tox inconclusive, GLP-1R agonist inactive and RORgamma inh 10µM.
